Screens: PubChem, several laboratories
Hits are enriched below; roughly 3.2% of the tested compounds scored in any of these assays.
Mcl1-Noxa inh = Mcl-1/Noxa binding inhibitors, primary screen, biochemical, TR-FRET, 1536-well. AID 1022, 2008. inhibition, % at 21.7 µM. 220,000 compounds, 1.5% hits. Induced myeloid leukemia cell differentiation protein Mcl-1 (Homo sapiens), Q07820. TR-FRET Mcl-1/Noxa peptide binding, 2 h;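 active means compounds that cut the protein-peptide binding signal by more than 50% relative to plate controls in a single-dose test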;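 further: His-tagged Mcl-1 with rhodamine Noxa BH3 peptide and terbium anti-His antibody; 0% = Mcl-1 plus Noxa peptide wells and 100% = peptide-only wells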
Target sequence (Q07820 whole entry, looked up): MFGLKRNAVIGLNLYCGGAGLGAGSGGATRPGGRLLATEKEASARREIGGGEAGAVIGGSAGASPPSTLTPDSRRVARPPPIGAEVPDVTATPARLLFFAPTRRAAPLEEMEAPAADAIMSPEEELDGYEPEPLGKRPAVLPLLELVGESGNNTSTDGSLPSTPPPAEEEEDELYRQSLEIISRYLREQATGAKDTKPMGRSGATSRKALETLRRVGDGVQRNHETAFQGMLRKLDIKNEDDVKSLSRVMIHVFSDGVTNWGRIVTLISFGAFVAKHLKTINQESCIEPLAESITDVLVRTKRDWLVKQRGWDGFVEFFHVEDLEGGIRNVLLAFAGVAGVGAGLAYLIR
Mcl-1 Bim block = inhibitors of Bim peptide binding to Mcl-1, primary screen, biochemical, bead-based flow cytometry, multiplex | 190,000 compounds, 0.1% hits | AID 1009, 2008 | inhibition, % at 10 µM | Bim peptide-Mcl-1 binding; in the data active means inhibition above about 40%;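 further: 0% = no compound tracer wells and 100% = peptide blocker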
Mcl1-Bid inh = Mcl-1/Bid binding inhibitors, primary screen, biochemical, TR-FRET, 1536-well; 220,000 compounds, 0.97% hits; Induced myeloid leukemia cell differentiation protein Mcl-1 (Homo sapiens), Q07820; TR-FRET Mcl-1/Bid-Dy647 peptide binding; inhibition, % at 21.7 µM;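 active means compounds that cut the binding signal by more than half at the single screening dose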;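 further: His-tagged Mcl-1 with europium anti-His antibody binding Bid BH3 peptide; 0% = Mcl-1 plus peptide wells and 100% = peptide-only wells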
14-3-3 Bad inh = inhibitors of 14-3-3 zeta/Bad binding, primary screen, biochemical, TR-FRET, bovine 14-3-3 zeta | 14-3-3 protein zeta/delta (Bos taurus), P63103 | TR-FRET 14-3-3zeta/Dy647-pBad peptide displacement, 1 h | inhibition, % at 21.7 µM | 220,000 compounds, 0.71% hits | AID 781, 2007;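 active means inhibition above about 70%, limit read from the data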;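 further: 0% = full 14-3-3 plus peptide FRET controls and 100% = background without 14-3-3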
Target sequence (P63103 whole entry, looked up): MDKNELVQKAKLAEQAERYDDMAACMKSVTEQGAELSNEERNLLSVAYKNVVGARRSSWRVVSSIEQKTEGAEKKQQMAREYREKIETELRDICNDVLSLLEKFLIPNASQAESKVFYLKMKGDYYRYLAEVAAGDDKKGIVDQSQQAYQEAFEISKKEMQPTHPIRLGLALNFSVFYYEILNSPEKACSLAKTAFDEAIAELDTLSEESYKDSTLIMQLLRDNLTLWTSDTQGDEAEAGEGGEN
NCF1 inh = p47phox/p22phox peptide binding inhibitors, primary screen, biochemical, uHTS, NADPH oxidase regulatory subunit; Neutrophil cytosol factor 1 (Homo sapiens), P14598; fluorescence polarization, 2 h; inhibition, % at 24.7 µM; 220,000 compounds, 0.53% hits;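 active means inhibition above about 30%, limit read from the data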;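 further: 0% = p47phox with labelled peptide and 100% = labelled peptide alone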
Active calls of the source: *; / = no result given; [ ] = remark or other dose.

SMILES	Mcl1-Noxa inh	Mcl-1 Bim block	Mcl1-Bid inh	14-3-3 Bad inh	NCF1 inh
S=C(NCCCN1CCOCC1)NCCCN1CCOCC1	4	-11	-50	4	-4
COc1ccc(-c2nc3oc4cc(OC)ccc4c(=O)c3c(=O)n2Cc2ccco2)cc1	52*	-5	28	-4	-8
O=[N+]([O-])c1ccc(C(=Nc2cccc3ccccc23)N2CCOCC2)cc1	8	2	2	97*[fluorescence artefact?]	-11
O=C1CCCc2oc3c(cc(NS(=O)(=O)c4ccc5c6c(cccc46)C(=O)N5)c4ccccc43)c21	61*	/	-76	-4	-29
NC(=O)c1nn(CC(=O)Nc2ccc3c(c2)OCO3)cc1[N+](=O)[O-]	74*	-2	-8	1	-2
CCCCc1cc(=O)oc2cc(O)ccc12	18	2	3	-5	-1
CC(C)c1[nH]nc2c1C(c1cccnc1)C(C#N)=C(N)O2 (centres undefined)	3	-2	92*	-20	-12
CCOC(=O)c1ccc(NC2c3ncccc3C(=O)N2Cc2ccc(F)cc2)cc1 (centres undefined)	6	-1	45	86*	2
COc1cccc(C(=O)N2CCN(Cc3cc(Br)ccc3OC)CC2)c1	23	-5	49	72*	-8
COc1ccc2[nH]c(O)c(N=NC(=O)Cc3cccs3)c2c1	61*	/	-55	19	-12
O=C(NCc1ccccc1)C1CCCN1S(=O)(=O)c1cccc2cccnc12 (centres undefined)	10	0	2	-1	47*
Cc1ccc(NC(=O)C2CCCN2C(=O)OC(C)(C)C)cc1C (centres undefined)	-10	/	-24	1	-1
O=C(/C=C/c1ccc(S(=O)(=O)N2CCOCC2)cc1)NCCCn1ccnc1	2	-1	-33	-10	-15
CN(C(=O)C(Cl)Cl)C1CC2C=CC1C2 (centres undefined)	-5	/	-9	2	-10
Cc1c(C(=O)N2CCCC2)sc(NC(=O)c2ccccc2)c1C#N	14	3	3	78*[fluorescence artefact?]	-27
CCC(C(=O)NCc1ccccc1OC)c1ccccc1 (centres undefined)	0	2	-9	-7	-10
O=C(NCc1ccco1)c1cccn2c(=O)c3cc4ccccc4cc3nc12	47	3	94*	25	17
Cc1ccc(S(=O)(=O)N2CCOCC2)cc1C(=O)O	11	-1	1	-8	2
COc1ccc(N2CCN(C(=O)c3ccc(CSc4ccccc4)cc3)CC2)cc1	96*	-2	-17	7	4
Cc1cc(C)c2c(n1)sc1c(=O)[nH]c(SCc3ccccc3)nc12	7	-2	2	10	-8
Cc1ccc(NS(=O)(=O)c2ccc(Cl)c(NC(=S)NC(=O)C3CCCCC3)c2)cc1Cl	25	-3	4	4	-12
Cc1cc(SCC(=O)c2ccc(O)c(O)c2)n2nc(C)c(-c3ccccc3)c2n1	45	/	-93	-3	-35
O=C(CN1CCN(c2ccccn2)CC1)N1c2ccccc2CCc2ccccc21	22	-3	55*	49	-8
COc1cc2cc3c(N)c(C(=O)NCc4ccco4)sc3nc2cc1OC	57*	2	-18	-4	-76
O=C(NCCc1ccccc1)C1CCN(S(=O)(=O)c2ccc(-c3nn[nH]n3)cc2)CC1	9	-3	88*	42	-10
SMILES	Mcl1-Noxa inh	Mcl-1 Bim block	Mcl1-Bid inh	14-3-3 Bad inh	NCF1 inh
O=c1oc2cc(O)c(Cl)cc2c2ccccc12	54*	-1	-61	-24	-7
O=c1[nH]c(-c2ccccc2Cl)nc2c1sc(=S)n2-c1ccccc1	44	1	89*	71*	-6
CCCCCCCC/C=C\CCCCCCCC(=O)O	63*	/	-74	16	1
Cc1cc(C)c(C(=O)Nc2ccc(Br)c(C(F)(F)F)c2)c(C)c1	-8	-7	-21	-7	0
O=[N+]([O-])c1ccc(Sc2ncc3ccccn23)nc1	7	/	-17	-1	-2
Cc1ccc(-c2cc(C(=O)NN3CCOCC3)c3cc(Br)ccc3n2)o1	57*	1	1	4	-2
CCOCCCNC(=S)N1CCN(Cc2ccc3c(c2)OCO3)CC1	28	0	-24	95*	-8
C/C(O)=C/c1nc2ccccc2[nH]c1=O	4	0	-25	-2	-15
Cc1cccc(C(=O)Nc2ccnc(-c3ccncc3)n2)c1	-6	0	-10	-28	-9
CCOc1ccc(NC(=S)NN2C(C)CCCC2C)cc1 (centres undefined)	25	-8	57*	-34	-9
O=S(=O)(Nc1ccc2c(c1)OCCO2)c1cccc2nsnc12	26	-1	61*	-10	10
COc1ccc(C(=O)N2CCC(N3CCN(c4ccccc4)CC3)CC2)cc1	-5	-3	37	89*	-4
O=c1[nH]c2ccc(S(=O)(=O)Nc3ccc(-c4nnc5n4CCCCC5)cc3)cc2o1	-7	0	-14	-2	56*
Cc1ccc(-c2nc(-c3cccnc3)sc2CC(=O)O)cc1	9	/	11	-1	-3
Clc1ccc(-c2csc(N/N=C/c3ccco3)n2)cc1	7	/	-33	-6	-5
O=C(CCSCCC(=O)NCc1ccco1)NCc1ccco1	54*	-4	-12	0	-9
C/C(=N\NC(=O)C1COc2ccccc2O1)c1cc2ccccc2o1 (centres undefined)	28	0	-9	4	0
CN(C)C(=O)N1CCC(C(=O)NC2CCCCCCC2)CC1	4	67*	-12	17	-7
COCCCn1c(=S)[nH]c2sc3c(c2c1=O)CCCS3	65*	-4	-89	-6	-11
C#CCOCCOCCOCCNc1nc(N2CCN(C(=O)[C@H]([C@@H](C)CC)n3cc([C@@H](N)Cc4ccc(O)cc4)nn3)CC2)nc(N2CCN(C(=O)[C@H](CCCCN)n3cc([C@@H](N)C(C)CC)nn3)CC2)n1 (some centres undefined)	11	-1	0	0	3
O=C(NC1CCCCC1)c1sc(=S)n2c1[nH]c(=O)c1ccccc12	76*	-1	30	19	-25
O=C1NN(c2ccccc2)C(=O)/C1=C/c1ccc(Sc2cccc3ccccc23)o1	51*	-3	-41	-5	2
Cc1cc2oc(C(=O)N(Cc3ccccc3)C3CCS(=O)(=O)C3)cc(=O)c2cc1Cl (centres undefined)	0	-2	13	88*[fluorescence artefact?]	-5
O=C(N=C1c2ccccc2CN1c1ccc(F)c(F)c1)c1cccnc1	11	-1	-19	71*	-10
CCc1ccc(Nc2ncc3c(n2)CC(C)(C)CC3=O)cc1	8	/	-4	-1	-10
O=C(O)c1cccc(NC(=S)N/N=C/c2cccc(O)c2)c1	17	0	-36	0	-2
CN1CCN(c2ccc(NC(=O)COc3ccccc3Cl)cc2)CC1	9	0	63*	11	-2
CN(CCc1ccccn1)C(=O)CCC1CCCN(C(=O)c2ccccn2)C1 (centres undefined)	14	-1	-29	-1	-7
COc1ccc(OC)c(N)c1	14	3	-70	33	106*
